# Experimental data: the supplement of paper PMC9694430
# Counter-ions that a name gives are not always drawn.
# How the values were obtained:
# Assay in all cases: thermal shift delta Tm vs DMSO control; higher = stronger stabilization (binding)
# Conditions in all cases: 12.5 µM; protein concentration 2 µM
# [1] = system: LOC_OS02G45750-cb003
# How it was run: (§1)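 Heating from 25°C to 95°C at 0.05°C/s, fluorescence was recorded for 19.5 μl wells of 2 μM E. coli-expressed, purified rice kinase domain in 100 mM potassium phosphate pH 7.5, 150 mM NaCl, 10% glycerol and 5 × SYPRO Orange with compound in DMSO. Boltzmann fits gave melting temperatures for this differential scanning fluorimetry assay. The shift reported is the mean of three replicates against the DMSO-only protein.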
# [2] = system: LOC_OS02G54510-cb004
# How it was run: as §1
# [3] = system: LOC_OS03G04050-cb001
# How it was run: as §1
# [4] = system: LOC_OS03G12390-cb001
# How it was run: as §1
# [5] = system: LOC_OS03G27990-cb004
# How it was run: as §1
# [6] = system: LOC_OS03G50450-cb001
# How it was run: as §1
# [7] = system: LOC_OS03G50810-cb003
# How it was run: as §1
# [8] = system: LOC_OS04G35114-cb001
# How it was run: as §1
# [9] = system: T1, LOC_OS04G38480-cb003
# T1 sequence (whole entry): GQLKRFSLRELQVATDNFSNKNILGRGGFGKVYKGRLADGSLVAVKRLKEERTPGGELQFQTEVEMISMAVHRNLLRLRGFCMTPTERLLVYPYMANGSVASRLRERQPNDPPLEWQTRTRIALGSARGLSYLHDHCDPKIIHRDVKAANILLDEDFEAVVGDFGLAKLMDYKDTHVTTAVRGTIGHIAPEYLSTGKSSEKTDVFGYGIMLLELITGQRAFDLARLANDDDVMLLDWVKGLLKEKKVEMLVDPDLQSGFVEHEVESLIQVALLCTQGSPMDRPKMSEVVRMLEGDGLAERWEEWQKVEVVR
# How it was run: as §1
# [10] = system: T2, LOC_OS04G41100-cb001
# T2 sequence (whole entry): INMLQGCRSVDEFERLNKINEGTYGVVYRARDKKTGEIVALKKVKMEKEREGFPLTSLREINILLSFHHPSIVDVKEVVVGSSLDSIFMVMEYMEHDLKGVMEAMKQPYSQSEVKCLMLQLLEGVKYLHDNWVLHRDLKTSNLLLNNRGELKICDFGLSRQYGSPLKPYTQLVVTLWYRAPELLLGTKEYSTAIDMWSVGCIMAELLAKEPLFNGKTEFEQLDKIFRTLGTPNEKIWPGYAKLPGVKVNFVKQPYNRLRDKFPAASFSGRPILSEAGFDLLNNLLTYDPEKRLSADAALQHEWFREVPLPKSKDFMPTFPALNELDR
# How it was run: as §1
# [11] = system: LOC_OS04G57630-cb004
# How it was run: as §1
# [12] = system: LOC_OS05G07850-cb002
# How it was run: as §1
# [13] = system: LOC_OS05G16824-cb004
# How it was run: as §1
# [14] = system: LOC_OS05G28520-cb001
# How it was run: as §1
# [15] = system: LOC_OS05G30820-cb001
# How it was run: as §1
# [16] = system: LOC_OS05G43570-cb004
# How it was run: as §1
# [17] = system: LOC_OS06G16330-cb003
# LOC_OS06G16330-cb003, sequence (as listed by the source): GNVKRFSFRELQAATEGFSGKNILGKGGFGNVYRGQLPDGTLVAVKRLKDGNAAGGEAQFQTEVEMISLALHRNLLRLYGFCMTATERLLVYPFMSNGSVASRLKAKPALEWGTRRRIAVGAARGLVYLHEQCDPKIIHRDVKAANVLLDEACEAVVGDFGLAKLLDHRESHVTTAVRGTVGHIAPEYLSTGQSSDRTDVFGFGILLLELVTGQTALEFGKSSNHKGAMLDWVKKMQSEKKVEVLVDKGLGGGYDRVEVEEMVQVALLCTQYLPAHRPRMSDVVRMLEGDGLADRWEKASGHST
# How it was run: as §1
# [18] = system: T3, LOC_OS06G22820-cb001
# T3 sequence (whole entry): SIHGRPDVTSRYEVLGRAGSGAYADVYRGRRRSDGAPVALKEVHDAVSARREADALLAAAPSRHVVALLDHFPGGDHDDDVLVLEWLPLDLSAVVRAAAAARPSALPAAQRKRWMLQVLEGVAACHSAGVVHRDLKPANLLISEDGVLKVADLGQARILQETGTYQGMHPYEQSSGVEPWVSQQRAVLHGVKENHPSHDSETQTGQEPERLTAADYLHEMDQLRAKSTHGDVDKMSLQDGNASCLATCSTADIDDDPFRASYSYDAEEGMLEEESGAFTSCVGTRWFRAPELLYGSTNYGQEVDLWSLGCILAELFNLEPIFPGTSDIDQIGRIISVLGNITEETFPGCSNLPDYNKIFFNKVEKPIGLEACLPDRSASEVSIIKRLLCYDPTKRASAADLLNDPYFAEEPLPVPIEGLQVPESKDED
# How it was run: as §1
# [19] = system: LOC_OS07G06570-cb004
# How it was run: as §1
# [20] = system: LOC_OS07G07230-cb001
# How it was run: as §1
# 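Note: purified Escherichia coli-expressed rice kinase domain construct.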
Structure (SMILES),thermal shift delta Tm [1],thermal shift delta Tm [2],thermal shift delta Tm [3],thermal shift delta Tm [4],thermal shift delta Tm [5],thermal shift delta Tm [6],thermal shift delta Tm [7],thermal shift delta Tm [8],thermal shift delta Tm [9],thermal shift delta Tm [10],thermal shift delta Tm [11],thermal shift delta Tm [12],thermal shift delta Tm [13],thermal shift delta Tm [14],thermal shift delta Tm [15],thermal shift delta Tm [16],thermal shift delta Tm [17],thermal shift delta Tm [18],thermal shift delta Tm [19],thermal shift delta Tm [20]
Cc1cc(Nc2nc(N[C@@H](C)c3ncc(F)cn3)ncc2Cl)[nH]n1,3.59 °C,2.58 °C,0.1 °C,5.26 °C,0.82 °C,2.31 °C,3.08 °C,1.86 °C,2.03 °C,0.47 °C,0.37 °C,10.9 °C,8.64 °C,0.22 °C,1.6 °C,0.91 °C,7.15 °C,0.49 °C,0.97 °C,0.17 °C
COc1nccnc1NS(=O)(=O)c1ccc(NC(=O)/C=C/c2ccc([N+](=O)[O-])s2)cc1 [Necrosulfonamide],-0.78 °C,0.22 °C,0.43 °C,-0.66 °C,1.32 °C,-0.09 °C,0.29 °C,1.14 °C,0.24 °C,-0.12 °C,-0.33 °C,-1.15 °C,-2.3 °C,-0.14 °C,0.41 °C,0.39 °C,-0.03 °C,0.79 °C,0.22 °C,0.63 °C
CNC(=O)c1ccccc1Nc1cc(Nc2ccc(N3CCOCC3)cc2OC)ncc1C(F)(F)F,5.48 °C,0.23 °C,0.62 °C,7.78 °C,3.73 °C,0.25 °C,1.97 °C,6.3 °C,3.08 °C,0.19 °C,3.79 °C,7.4 °C,9.96 °C,1.03 °C,3.54 °C,0.9 °C,6.99 °C,0.82 °C,1.56 °C,0.72 °C
COc1cc(N2CCC(N)CC2)ccc1Nc1ncc(Cl)c(-c2c[nH]c3ccccc23)n1,2.46 °C,1.23 °C,0.85 °C,14.1 °C,5.3 °C,8.66 °C,6.42 °C,3.73 °C,4.68 °C,1.54 °C,4.46 °C,13.4 °C,8.24 °C,1.74 °C,2.33 °C,1.06 °C,10.4 °C,0.85 °C,2.26 °C,1.14 °C
CO[C@H]1C[C@@H]2CC[C@@H](C)[C@@](O)(O2)C(=O)C(=O)N2CCCC[C@H]2C(=O)O[C@H]([C@H](C)C[C@@H]2CC[C@@H](OCCO)[C@H](OC)C2)CC(=O)[C@H](C)/C=C(\C)[C@@H](O)[C@@H](OC)C(=O)[C@H](C)C[C@H](C)/C=C/C=C/C=C/1C [Everolimus (RAD001)],0.22 °C,-0.05 °C,0.59 °C,0.14 °C,-0.04 °C,-0.1 °C,0.05 °C,-0.39 °C,0.94 °C,0.65 °C,-0.03 °C,-0.04 °C,1.13 °C,0.62 °C,0.41 °C,0.57 °C,0.13 °C,1.04 °C,0.88 °C,-1.46 °C
Oc1cc(O)cc(/C=C/c2ccc(O)c(O)c2)c1 [Piceatannol],-0.87 °C,0.68 °C,0.78 °C,-0.65 °C,0.48 °C,0.23 °C,0.47 °C,0.4 °C,1.45 °C,0.8 °C,0.71 °C,2.79 °C,-0.53 °C,1.37 °C,0.74 °C,0.72 °C,1.4 °C,0.94 °C,0.43 °C,0.27 °C
C#Cc1cccc(Nc2ncnc3cc(OC)c(OCCCCCCC(=O)NO)cc23)c1,2.9 °C,1.18 °C,-0.05 °C,2.33 °C,0.11 °C,0.09 °C,1.73 °C,5.97 °C,1.01 °C,0.37 °C,0.04 °C,7.33 °C,-6.18 °C,0.35 °C,0.58 °C,0.66 °C,1.72 °C,0.49 °C,0.91 °C,-0.06 °C
Cc1cc(Nc2cc(Cl)nc(Oc3ccc([N+](=O)[O-])cc3)n2)n[nH]1 [Autophinib],1.3 °C,0.33 °C,0.63 °C,0.34 °C,0.56 °C,0.75 °C,0.7 °C,0.47 °C,1.06 °C,1.26 °C,-0.11 °C,0.97 °C,-0.37 °C,0.34 °C,0.1 °C,0.13 °C,0.35 °C,0.51 °C,1.89 °C,0.73 °C
CN1CC[C@H](c2c(O)cc(O)c3c(=O)cc(-c4ccccc4Cl)oc23)[C@H](O)C1 [Flavopiridol HCl],1.65 °C,0.99 °C,0.18 °C,2.02 °C,1.25 °C,0.4 °C,0.81 °C,1.99 °C,1.82 °C,0.56 °C,0.77 °C,4.9 °C,0.91 °C,0.55 °C,0.9 °C,0.71 °C,3.57 °C,1.71 °C,0.71 °C,0.03 °C
O=C(NOCC1CC1)c1ccc(F)c(F)c1Nc1ccc(I)cc1Cl,0.27 °C,-0.05 °C,1.06 °C,0.75 °C,0.28 °C,0.46 °C,0.83 °C,0.12 °C,1.28 °C,0.9 °C,0.14 °C,1.54 °C,2.02 °C,1.8 °C,0.63 °C,1.06 °C,0.69 °C,1.27 °C,1.57 °C,0.31 °C
COCCOc1ccc2c(c1)ncn2-c1ccc2cccc(N3CCC(N)CC3)c2n1,16.5 °C,0.43 °C,0.25 °C,1.73 °C,6.71 °C,0.27 °C,8.81 °C,10 °C,2.9 °C,0.51 °C,6.59 °C,16.7 °C,12.6 °C,-0.07 °C,1.5 °C,0.49 °C,7.19 °C,0.77 °C,1.03 °C,0.19 °C
CC1(C)C=Cc2c(ccc3c2OC[C@@H](c2ccc(O)cc2O)C3)O1 [Glabridin],0.34 °C,-0.24 °C,0.88 °C,0.93 °C,0.6 °C,0.36 °C,0.74 °C,0.79 °C,1.12 °C,0.7 °C,0.75 °C,1.39 °C,7.49 °C,0.24 °C,-0.16 °C,0.51 °C,0.92 °C,0.89 °C,0.51 °C,-0.99 °C
